The panel holds about 83,000 compounds, 20% with a hit somewhere; the sample as a whole holds those more often.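 Testing used 96-well plates and a 48-hour single-concentration exposure. Example: -40 means 40% of the starting cells died.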 The source made the active and inactive calls. How the source made its calls: active means growth percent below 10; inactive means the rest.
Test system: HL-60(TB) leukemia
Experiment: NCI-60 one-dose screen, 48 h (100 = growth as untreated, 0 = no growth, -100 = all killed)
Conditions: 10 µM unless noted

Row | SMILES | growth
1 | Cc1[nH]c(/C=C/C(=O)c2ccc(C(F)(F)F)c(F)c2)c(C)c1C(=O)NCC(C)C | 98.5% (inactive)
2 | O=C(O)CN1C(=O)CCC1=O | 134% (inactive)
3 | Cc1c(-c2ccc(-c3ccccc3F)cc2)nc2ccc(F)cc2c1C(=O)O | 5.22% (active)
4 | O=C1C=CC(=O)c2c(O)c(CO)c(CO)c(O)c21 | 64.2% (inactive)
5 | CS(=O)(=O)c1ccc(/C(=N/NC(N)=S)c2ccc(F)cc2)cc1 | 99.1% (inactive)
6 | COc1cc2c(Nc3ccc(Br)cc3F)ncnc2cc1OCC1CCN(C)CC1 | 0.964% (active)
7 | CC1(C)N=C(N)N=C(N)N1c1ccc(OCC(=O)Nc2ccccc2)c(Cl)c1 | 13.8% (inactive)
8 | CN(C)CCCn1c2c(c3cnccc3c1=O)C(=O)c1ccccc1-2 | 2.29% (active)
9 | Cn1cc(-c2ccc3c(Nc4cccc(NC(=O)Nc5cccc(F)c5)c4)ncnc3c2)cn1 | 74.1% (inactive)
10 | CC(C)OC(=O)Nc1ccc(-c2nc(-c3cccc(OCCN4CCOCC4)c3)c(-c3ccnc(Br)c3)[nH]2)cc1 | -47.7% (active)
11 | Cn1c(/C=C(\C#N)c2cccc(C(F)(F)F)c2)nc2c(N3CCOCC3)nc(Cl)nc21 | -25.2% (active)
12 | COc1cccc2nc(Nc3ccc(NC(=O)c4ccc5ncccc5c4)cc3)ccc12 | 91% (inactive)
13 | CCCN(CCC)CCC(O)c1cc2c(c3ccccc13)CCCC2 (stereo not given) | 113% (inactive)
14 | C=C(C)[C@@H]1CC[C@]2(C(=O)O)CC[C@]3(C)[C@H](CC[C@@H]4[C@@]5(C)C[C@@H](CC#Cc6ccc(Cl)cc6)C(=O)C(C)(C)[C@@H]5CC[C@]43C)[C@@H]12 | 22.2% (inactive)
15 | C=C1C(=O)C2CCN1CC2 | 97.4% (inactive)
16 | CC1=C2[C@@H](CC1)[C@]1(C)O[C@@](C(C)C)(C[C@H]1OC(=O)[C@H](C)O)[C@H]2OC(=O)/C=C/c1ccccc1 | 89.1% (inactive)
17 | O=C(Nc1ccc(Cl)cc1)C1=NCCCCN1 | 96.6% (inactive)
18 | Cc1ccc(S(=O)(=O)c2nc(-c3ccccc3)oc2S(C)=O)cc1 (stereo not given) | -47.4% (active)
19 | COc1ccc(-c2nc(-c3ccccc3)c(-c3ccccc3)[nH]2)cc1OC1CCCCC1 | 97.6% (inactive)
20 | Cn1ncc(Cl)c1-c1cc(C(=O)N[C@H](CN)Cc2cccc(F)c2)sc1Cl | 12.2% (inactive)

Row | SMILES | growth
21 | CCCCCn1cnc2c(=S)nc[nH]c21 | 95% (inactive)
22 | O=C1c2ccccc2C(=O)c2c1c(C(=O)NCc1ccccc1)c1ccccn21 | 88.7% (inactive)
23 | O=[N+]([O-])c1ccc(/C(=C/c2ccccc2)[n+]2ccccc2)cc1 | 110% (inactive)
24 | COc1cc(/C=N/NC(=O)c2ccccc2Nc2cccc(C(F)(F)F)c2)cc(OC)c1OC | -5.58% (active)
25 | COC(=O)c1c(C)c2n(c1C)C(=O)C(c1ccccc1)=C2 | 67% (inactive)
26 | COc1cccc(/C=N\Nc2ccc([N+](=O)[O-])cn2)c1O | 57.5% (inactive)
27 | Cc1ccc(-c2nc(SCc3nc4cc(Cl)c(Cl)cc4[nH]3)[nH]c(=O)c2C#N)cc1 | 96.9% (inactive)
28 | Fc1cc(-c2cnc3nonc3n2)c(Cl)cc1Cl | -20.2% (active)
29 | O=C(/C=C/c1ccc(C(F)(F)F)cc1)c1ccc(Nc2nc(NCCO)nc(NCCO)n2)cc1 | 88.5% (inactive)
30 | Cc1nc2ccc(-n3c(-c4ccc(Cl)cc4)nc4ccccc4c3=O)cc2n1Cc1ccccc1 | 78.2% (inactive)
31 | O=S(=O)(NCCCNc1nccc(-c2c(-c3ccc(F)c(O)c3)nc3sccn23)n1)c1ccc(Cl)cc1 | 83.1% (inactive)
32 | COc1ccc(CSc2nc3cc(OC)c(OC)cc3c(=O)n2-c2ccc(OC)cc2OC)cc1 | 112% (inactive)
33 | O=C(NCCN1CCOCC1)OCc1ccc2c(Cl)cc(Cl)c(O)c2n1 | 73.1% (inactive)
34 | CCOC(=O)c1cc(C#N)n2ccc3ccccc3c12 | 92.1% (inactive)
35 | OCC1OC(OC2C(O)C(CO)OC2(CO)OC2OC(CO)C(O)C(O)C2O)C(O)C(O)C1O (stereo not given) | 129% (inactive)
36 | COc1cc2c3c(c1O)-c1ccccc1[C@@H]1OC(=O)N(CC2)[C@H]31 | 112% (inactive)
37 | O=C(CN1CCCCC1)Nc1ccc2oc(=O)ccc2c1 | 78.1% (inactive)
38 | COc1cccc(NC(=O)c2sc3nc(C)c(C(C)=O)cc3c2N)c1 | 6.61% (active)
39 | CNc1nc(NC)c2cn[nH]c2n1 | 103% (inactive)
40 | COc1cc(C(=C2O[C@@H]([C@H]3COC(C)(C)O3)[C@H]3OC(C)(C)O[C@@H]23)c2cc(OC)c(OC)c(OC)c2)cc(OC)c1OC | 107% (inactive)
